# hgDAF12 agonist = hgDAF-12 agonism, primary luciferase screen | activation, % at 6.8 µM | AID 687014 | HEK293 GAL4-hgDAF12 UAS-luciferase reporter, agonist luminescence; normalized to butyrate control | 1.8% of 370,000 active;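 active means activation above a cutoff set at the mean of all screened compounds plus 3 SD, cut at about 10% in these data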;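 further: 0% = DMSO wells and 100% = sodium butyrate wells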
# DAX1 inh-1 = blocks DAX1 repression of SF-1 activated StAR promoter; HEK293T StAR-luciferase reporter, SF-1/DAX-1 repression relief; inhibition, % at 6.8 µM; 1.1% of 370,000 active; AID 652010;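 active means inhibition above the mean over all tested compounds plus 3 SD, cut at about 3.6% in these data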;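 further: 0% = DAX-1 cells with DMSO and 100% = cells lacking DAX-1 with DMSO; higher inhibition means more luminescence from relief of DAX-1 repression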
# ssDAF-12 act = S. stercoralis DAF-12 activation, primary screen; HEK293 ssDAF-12/GRIP1 lit1-tk-luc reporter, luminescence; % of 3 µM dafachronic acid response; activation, % at 6.8 µM; 1% of 370,000 active;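 active means activation above the mean over all tested compounds plus 3 SD, cut at about 0.9% in these data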;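 further: 0% = DMSO-only wells and 100% = 3 µM delta7-dafachronic acid wells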
# DAX1 inh-2 = inhibitors of human orphan nuclear receptor DAX1 (NR0B1) | P51843 | HEK293 Gal4-DAX1 luciferase reporter, luminescence | inhibition, % at 6.75 µM | 0.99% of 340,000 active;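 active means inhibition above the mean over all tested compounds plus 3 SD, cut at about 4.2% in these data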;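 further: 0% = DAX1-transfected cells with DMSO and 100% = empty-vector control cells with DMSO; inhibition shows as a rise in luminescence from relieved DAX1 repression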
# Target sequence (P51843 207-470 limits assumed): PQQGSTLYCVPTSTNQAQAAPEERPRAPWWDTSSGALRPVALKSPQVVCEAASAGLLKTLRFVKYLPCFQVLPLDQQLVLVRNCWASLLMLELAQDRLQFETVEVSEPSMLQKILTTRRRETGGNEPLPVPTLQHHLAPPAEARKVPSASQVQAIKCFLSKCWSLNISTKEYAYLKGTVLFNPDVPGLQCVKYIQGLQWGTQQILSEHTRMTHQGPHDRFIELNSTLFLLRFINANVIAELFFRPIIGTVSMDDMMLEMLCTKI
# hcDAF12 agonist = H. contortus DAF-12 activation, primary screen | HEK293 hcDAF-12 lit1-tk-luc reporter, luminescence; 0% DMSO, 100% Δ7-dafachronic acid | AID 652067 | 1.4% of 370,000 active | activation, % at 6.8 µM;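 active means activation above the mean of all tested compounds plus 3 SD, cut at about 5.5% in these data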;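 further: 100% = response to 3 µM Δ7-dafachronic acid high control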
# * marks the source's active call; other numbers are inactive results; nt = not tested or not shown. This is a sample that favours compounds with a hit; in the whole collection about 4.1% have one here.
SMILES,hgDAF12 agonist,DAX1 inh-1,ssDAF-12 act,DAX1 inh-2,hcDAF12 agonist
CCc1cccc2c(C(C)c3ccccc3O)c[nH]c12 (configuration not stated),5,0,2.2*,nt,4
O=C(Nc1ccc(F)cc1Cl)C1CCCN1S(=O)(=O)c1cccc2cccnc12 (configuration not stated),1,-2,-2,nt,-4
COC(=O)[C@H]1C[C@@]2(C3C=CC=C3)c3ccccc3N[C@H]2N1,5,0,-1,nt,1
COc1ccc(-c2cc3cc(OC)c(OC)cc3c(C)n2)cc1,11*,1,-1,0,0
O=C(N/N=C/CCc1ccccc1)C1CCCCC1,-2,0,0,1,0
O=C(NC(Cc1c[nH]c2ccccc12)C(=O)O)/C(=C/c1ccc(F)cc1)NC(=O)c1ccccc1 (configuration not stated),2,0,0.9*,2,5
CCOc1ccc(-n2c(SCC(=O)Nc3ccc(OCc4ccccc4)cc3)nnc2-c2ccc(Cl)cc2)cc1,0,0,-1,nt,1
O=S(=O)(c1ccc(Oc2ccc(Cl)cc2)nc1)N1CCOCC1,-4,-1,-2,-1,-1
O=C(COc1ccccc1)NC(=S)N1CCc2ccccc21,8,1,0,-1,4
NC(=O)C1CCN(C(=S)c2ccc(-c3ccc(Br)cc3)o2)CC1,12*,2,0,nt,0
CC(=O)c1ccc(OCCn2c(SCC(=O)O)nc3ccccc32)cc1,9,0,0,2,6.4*
COCCNC(=O)C1(C)CCCN(Cc2cc(C)ccc2C)C1 (configuration not stated),-1,0,0,nt,1
COc1cccc(NC(=O)c2cccc(OC)c2OC)c1,12*,2,0,1,0
C(=N\Nc1ccccc1)/c1ccc(N2CCOCC2)cc1,13*,2,1.2*,2,4
Cc1nc(-c2ccc(C(=O)N3CCCC3)cc2)cs1,11*,4,0,-1,3
COc1cccc(-c2nc(-c3ccc(C(=O)O)cc3)no2)c1,9,2,1.0*,2,3
Cc1ccc(-c2cc(N)n(-c3ccccc3)n2)cc1,11*,2,0,1,3
CCN(CC)CCn1c2c(c(SCC(=O)Nc3nc4ccccc4s3)nc1=O)CCC2,8,4,0,-1,5.8*
NC(=O)[C@@H]1CCCN1C(=O)c1ccc2oc(CCc3ccccc3)nc2c1,5,3.6*,-1,1,0
CCOc1ccccc1NC(=O)c1ccc2nc[nH]c2c1,0,0,-2,4.4*,-2
COc1ccc(C2C(C(=O)NCC3CCCO3)CCC(=O)N2c2ccc3c(c2)OCO3)cc1 (configuration not stated),-2,1,-1,4.4*,-1
COc1ccccc1C(=O)NC(=Nc1nc2ccccc2o1)NC(=O)c1ccccc1OC,1,1,0,-2,5.9*
CCCCCCCCNc1nc(Cl)nc(NCc2ccco2)n1,-1,0,-1,0,4
CC(=O)Nc1nc2cc3c(cc2s1)OCO3,13*,3,-1,2,4
Cc1nc(NC(=O)c2ccc(F)cc2)sc1C(=O)Nc1ccc2c(c1)CCC2,2,0,-1,0,2
SMILES,hgDAF12 agonist,DAX1 inh-1,ssDAF-12 act,DAX1 inh-2,hcDAF12 agonist
Cc1ccnc(NC(=O)c2cccs2)c1,8,1,0,1,2
Nc1c(Br)cc2c([nH]c(=O)c3ccccc32)c1Br,4,-2,2.4*,0,6.3*
CCCc1cc(C(=O)Nc2ccc(F)cc2F)no1,13*,1,0,2,1
Cc1cccc(/C=N/Nc2ccc3ccccc3n2)c1,-2,1,-2,-7,3
Cc1ncc(S(=O)(=O)c2ccccc2)c(-c2ccccc2)n1,1,0,-1,-1,-1
COc1ccc2[nH]c(C(=O)O)c(NC(=O)c3cc(OC)c(OC)c(OC)c3)c2c1,0,0,0,1,3
O=C(Nc1ccccc1OC(F)F)c1ccc(F)cc1,0,1,-1,-1,-3

# Compound activity (PubChem BioAssay)
